# Experimental data published in the supplement of paper PMC6522484.
# Structures can show the parent of a compound that is named as a salt. ± gives the standard deviation of the averaged measurements.
# Experiments:
# DLD1 [1] = test: cell viability (CellTiter-Glo) relative to plate median (fraction of plate median); higher = more viable cells; settings: 10 µM, treatment time 24 h
# Summary of the method: (§1)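 Each value averages two independent replicates in which the well signal was normalised to the plate median (webcellHTS2, additive, without log transformation). The signal was firefly luciferase or CellTiterGlo luminescence, read on parallel plates with a Tecan F500. The cells were colorectal cancer lines with stable lentiviral TCF/Wnt firefly luciferase reporters in 384-well plates, dosed 24 h after seeding with kinase inhibitor library compounds at a final 10 µM for 24 h.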
# HCT116 [2] = test: as above; settings: 10 µM; treatment time 24 h; reporter: TCF4/Wnt
# Summary of the method: as §1
# SW480 [3] = test: as above; settings: 10 µM; treatment time 24 h; reporter: 7TFP
# Summary of the method: as §1
# DLD1 [4] = test: TCF/Wnt firefly luciferase reporter signal relative to plate median (fraction of plate median); higher = higher Wnt reporter signal; settings: 10 µM, treatment time 24 h
# Summary of the method: as §1
# HCT116 [5] = test: as above; settings: 10 µM; treatment time 24 h; reporter: TCF4/Wnt
# Summary of the method: as §1
# SW480 [6] = test: as above; settings: 10 µM; treatment time 24 h; reporter: 7TFP
# Summary of the method: as §1
SMILES,cell viability (DLD1 [1]; reporter: 7TFP),cell viability (DLD1 [1]; reporter: TCF4/Wnt),cell viability (HCT116 [2]),cell viability (SW480 [3]),TCF/Wnt firefly luciferase reporter signal (DLD1 [4]; reporter: 7TFP),TCF/Wnt firefly luciferase reporter signal (DLD1 [4]; reporter: TCF4/Wnt),TCF/Wnt firefly luciferase reporter signal (HCT116 [5]),TCF/Wnt firefly luciferase reporter signal (SW480 [6])
CCN(CC)CCNC(=O)c1c(C)[nH]c(/C=C2\C(=O)Nc3ccc(F)cc32)c1C [Sunitinib Malate (Sutent)],0.867 ± 0.1,0.9685 ± 0.0035,0.659 ± 0.31,1.02 ± 0.15,0.939 ± 0.051,0.87 ± 0.18,0.605 ± 0.33,1.14 ± 0.21
Nc1ccc(-c2ccc3ncc4ccc(=O)n(-c5cccc(C(F)(F)F)c5)c4c3c2)cn1 [Torin 2],0.949 ± 0.031,0.9595 ± 0.005,0.681 ± 0.085,1.11 ± 0.064,0.355 ± 0.027,0.523 ± 0.032,0.641 ± 0.073,0.817 ± 0.0099
COc1ccc(-c2ccc3c(N4CCOCC4)nc(N4C[C@@H](C)O[C@@H](C)C4)nc3n2)cc1CO,0.938 ± 0.074,0.878 ± 0.041,0.842 ± 0.076,1.18 ± 0.021,0.392 ± 0.059,0.597 ± 0.019,0.432 ± 0.24,0.812 ± 0.29
Cn1cnc2c(F)c(Nc3ccc(Br)cc3Cl)c(C(=O)NOCCO)cc21 [AZD6244 (Selumetinib)],1.11 ± 0.042,1.08 ± 0.035,0.914 ± 0.066,1.125 ± 0.0071,1.45 ± 0.021,1.42 ± 0.16,0.99 ± 0.52,1.34 ± 0.72
O=C1NC(=O)C(=Cc2ccc(-c3ccc(F)cc3)o2)S1 (stereo in doubt),1.08 ± 0.11,1.11 ± 0.064,1.09 ± 0.11,0.937 ± 0.1,1.25 ± 0.021,1.55 ± 0.16,1.29 ± 0.38,1.1 ± 0.13
S=C(NCc1ccc2c(c1)OCO2)N1CCN(c2ncnc3c2oc2ccccc23)CC1 [Amuvatinib (MP-470)],0.997 ± 0.047,1.03 ± 0.091,1.15 ± 0.17,0.869 ± 0.013,1.07 ± 0.092,1.23 ± 0.057,1.13 ± 0.29,0.953 ± 0.12
Cc1c(CN2CCN(C(=O)[C@H](C)O)CC2)sc2c(N3CCOCC3)nc(-c3cnc(N)nc3)nc12,0.999 ± 0.13,0.9185 ± 0.0064,0.679 ± 0.16,1.1 ± 0.092,0.287 ± 0.056,0.419 ± 0.11,0.577 ± 0.21,0.764 ± 0.017
Cc1nc(N)sc1-c1ccnc(Nc2ccc(N3CCOCC3)cc2)n1,1.09 ± 0.14,1.09 ± 0.085,1.07 ± 0.064,1.06 ± 0.028,1.24 ± 0.23,1.23 ± 0.36,1.72 ± 0.2,0.774 ± 0.36
COc1cc(Nc2c(C#N)cnc3cc(OCCCN4CCN(C)CC4)c(OC)cc23)c(Cl)cc1Cl [Bosutinib (SKI-606)],0.869 ± 0.034,0.9025 ± 0.0021,0.864 ± 0.016,0.995 ± 0.035,0.4675 ± 0.0035,0.534 ± 0.021,0.242 ± 0.22,0.648 ± 0.23
CCc1cc(Nc2nccc(-c3c(-c4ccc(OC)c(C(=O)Nc5c(F)cccc5F)c4)nc4ccccn34)n2)c(OC)cc1N1CCC(N2CCN(S(C)(=O)=O)CC2)CC1,0.925 ± 0.059,0.995 ± 0.12,1.1 ± 0.028,0.974 ± 0.066,0.939 ± 0.035,0.977 ± 0.047,1.25 ± 0.05,1.24 ± 0.085
NCC(=O)Nc1ccc(-n2nc(C(F)(F)F)cc2-c2ccc3c(ccc4ccccc43)c2)cc1,0.883 ± 0.098,0.998 ± 0.14,0.833 ± 0.13,0.678 ± 0.46,1.09 ± 0.085,1.31 ± 0.34,0.606 ± 0.18,1.3 ± 0.057
Nc1ccc(C(=O)Nc2cccc(-c3nc(N4CCOCC4)c4oc5ncccc5c4n3)c2)cn1,0.832 ± 0.044,0.858 ± 0.025,0.819 ± 0.049,1.004 ± 0.0078,0.758 ± 0.033,0.654 ± 0.069,0.591 ± 0.2,0.827 ± 0.4
N=C(N)NC(=N)NCCc1ccccc1 [Phenformin hydrochloride],1.185 ± 0.0071,1.06 ± 0.057,1.21 ± 0.18,0.923 ± 0.086,1.26 ± 0.12,1.21 ± 0.27,1.3 ± 0.51,1.17 ± 0.21
CCN1CCN(c2ccc(Nc3cc(N(C)C(=O)Nc4c(Cl)c(OC)cc(OC)c4Cl)ncn3)cc2)CC1,1.36 ± 0.18,1.06 ± 0.071,1.16 ± 0.092,0.921 ± 0.033,1.24 ± 0.11,1.06 ± 0.51,0.852 ± 0.15,0.921 ± 0.12
CC(=O)Nc1nc(C)c(-c2ccc(Cl)c(S(=O)(=O)NCCO)c2)s1,0.939 ± 0.13,0.947 ± 0.0014,0.974 ± 0.051,1.1,0.9 ± 0.037,1 ± 0.08,1.09 ± 0.085,0.944 ± 0.033
CN(C)C/C=C/C(=O)Nc1cc2c(Nc3ccc(F)c(Cl)c3)ncnc2cc1O[C@H]1CCOC1 [Afatinib (BIBW2992)],0.916 ± 0.074,0.843 ± 0.0092,0.635 ± 0.19,1.18 ± 0.042,0.292 ± 0.089,0.407 ± 0.0014,0.131 ± 0.091,0.447 ± 0.19
Cc1cc2c(F)c(Oc3ncnn4cc(OC[C@@H](C)OC(=O)[C@H](C)N)c(C)c34)ccc2[nH]1,1.06 ± 0.042,0.938 ± 0.052,0.981 ± 0.041,1.23 ± 0.071,1.03 ± 0.11,1.135 ± 0.0071,0.852 ± 0.16,1.28 ± 0.099
CCC(=O)N1CCN(c2ccc(-n3c(=O)ccc4cnc5ccc(-c6cnc7ccccc7c6)cc5c43)cc2C(F)(F)F)CC1 [Torin 1],0.914 ± 0.16,0.97 ± 0.013,0.827 ± 0.045,1.17 ± 0.11,0.252 ± 0.044,0.311 ± 0.049,0.44 ± 0.096,0.66 ± 0.14
COc1cc2ncnc(Nc3cccc(Cl)c3)c2cc1OC [AG-1478 (Tyrphostin AG-1478)],0.949 ± 0.059,1 ± 0.053,1.12 ± 0.014,0.9395 ± 0.005,0.847 ± 0.03,0.75 ± 0.1,1.015 ± 0.0071,0.962 ± 0.054
CNC(=O)c1cc(COc2nnc(Nc3ccc(Cl)cc3)c3ccoc23)ccn1 [Telatinib (BAY 57-9352)],1.13 ± 0.23,0.987 ± 0.033,1.05 ± 0.079,0.972 ± 0.024,1.32 ± 0.05,1.09 ± 0.13,1.08 ± 0.25,1.08 ± 0.14
Cn1cc(-c2ccc3nnc(C(F)(F)c4ccc5ncccc5c4)n3n2)cn1,1.14 ± 0.13,0.972 ± 0.11,1.16 ± 0.05,0.846 ± 0.059,1.35 ± 0.05,1.4 ± 0.32,1.25 ± 0.43,1.06 ± 0.064
O=C(NCCCNc1nc(Nc2cccc(NC(=O)N3CCCC3)c2)ncc1I)c1cccs1,0.966 ± 0.19,0.97 ± 0.21,0.817 ± 0.6,1.06 ± 0.14,0.81 ± 0.0057,0.882 ± 0.32,1.06 ± 1.1,1.06 ± 0.021
